Molecules are shown by their SMILES. About 2,000 (87%) of roughly 2,300 compounds were called active. So high a share suggests a set chosen from earlier hits. Not all results are given here. Values without a mark were called inactive. Rule as the data show it: active = activation above about 11%; inactive = the rest.

Nuclear receptor subfamily 1 group I member 2 (Homo sapiens), sequence (O75469 whole entry, looked up): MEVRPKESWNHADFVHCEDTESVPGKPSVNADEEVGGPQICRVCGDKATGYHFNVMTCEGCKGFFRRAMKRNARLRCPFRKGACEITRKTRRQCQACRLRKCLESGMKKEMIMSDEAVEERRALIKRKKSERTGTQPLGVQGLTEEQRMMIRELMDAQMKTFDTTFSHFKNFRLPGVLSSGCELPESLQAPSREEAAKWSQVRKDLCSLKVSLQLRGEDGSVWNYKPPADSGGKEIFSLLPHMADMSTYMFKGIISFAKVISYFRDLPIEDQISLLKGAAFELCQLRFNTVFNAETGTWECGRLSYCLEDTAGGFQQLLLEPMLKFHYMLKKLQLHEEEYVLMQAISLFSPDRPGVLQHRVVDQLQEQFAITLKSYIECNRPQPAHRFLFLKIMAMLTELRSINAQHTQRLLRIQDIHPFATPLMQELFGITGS

This experiment has as its target Nuclear receptor subfamily 1 group I member 2 (Homo sapiens) (UniProt O75469). The experiment in a line: activation of PXR luciferase reporter – cell-based, luciferase luminescence, counter-screen for AHR activator project (AID 434939).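 Also: human hepatoma DPX-2 cells expressing full-length human PXR; 0% = DMSO and 100% = reference agonist.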 The settings on record: at 11.6 µM, stronger effect = higher value. On the technique in general: A reporter such as luciferase makes a cellular process visible.
In the case of `Brc1ccc(-c2noc(-c3ccccc3)n2)o1`, the activation is 20.2% (active).

As to `Cc1nnc(NC(=O)/C=C/c2ccco2)s1`, the activation was 36.6% (active).

As to `O=C(Nc1ccc(C2CC2(Cl)Cl)cc1)c1cccc([N+](=O)[O-])c1` (stereo unspecified), the activation was 19.2% (active).

Regarding `Cc1cc(O)c(C(=O)/C=C/c2c(F)c(F)c(F)c(F)c2F)c(=O)o1`, the activation was 23.8% (active).

Regarding `CSc1ncccc1C(=O)Nc1nc2ccc(F)cc2s1`, the activation was 11.7% (active).

On to `CN(C)S(=O)(=O)Oc1ccccc1C(=O)Nc1ccccc1Cl`, for which the activation is 82.8% (active).

As to `Cc1ccnc(NC(=O)c2ccc(Cl)c([N+](=O)[O-])c2)c1`, the activation was 42.9% (active).

Consider `CNC(=O)c1ccc2nc(NC(C)=O)sc2c1`, for which the activation was 9.52%.

On to `CC(C(=O)N=Nc1c(O)n(C)c2ccc(Br)cc12)n1cnc2ccccc2c1=O` (stereo unspecified), for which the activation was 60% (active).

As to `Cc1cccc(NC(=O)Nc2ccc3c(c2)OCO3)n1`, the activation is 46.3% (active).

For `Brc1ccc(C2CC(c3ccccc3)=Nc3ccccc3N2)cc1` (stereo unspecified), the activation is 39.7% (active).

Consider `c1cnc(N2CCN(c3ccc4ccccc4n3)CC2)nc1`, for which the activation is 36.7% (active).

Turning to `Cn1c(SCC(=O)c2ccccc2)ncc(C(=O)Nc2ccc(F)cc2)c1=O`, the activation is 13.1% (active).

Turning to `CCn1ccnc1CN(C)Cc1nc(-c2ccc3c(c2)OCO3)no1`, the activation was 37.5% (active).

Regarding `COc1ccc2nc(Nc3nc(-c4ccncc4)cs3)sc2c1`, the activation was 38.6% (active).

Consider `Brc1ccc(C2=CC(c3ccco3)n3ncnc3N2)cc1` (stereo unspecified), for which the activation was 15% (active).

As for `N#C/C(=C(/O)COc1cccc2ccccc12)c1nc2ccccc2[nH]1`, the activation is 29.3% (active).

With `C/C(=N/NC(=S)Nc1ccccc1)c1ccc2c(c1)OCO2`, the activation was 76.5% (active).

On to `CCNC(=S)N1CCC(c2nc3cc(C)c(C)cc3[nH]2)CC1`, for which the activation was 21.2% (active).

Regarding `Cc1ccc(NC(=O)Nc2cccnc2)cc1`, the activation is 19.7% (active).

As for `O=C(CSc1cccc2cccnc12)N/N=C/c1cccnc1`, the activation was 10.2% (active).

For `O=C(Nc1ccc(Cl)cn1)c1cnn2cccnc12`, the activation was 35.9% (active).

For `O=C(CC1Nc2ccccc2NC1=O)Nc1ccccc1` (stereo unspecified), the activation was 26.3% (active).

As to `O=C(N/N=C/c1c[nH]c2ccccc12)c1cc2ccccc2o1`, the activation was 7.59%.

For `C=CCNC(=O)CSc1nc2sc(C)c(C)c2c(=O)[nH]1`, the activation was 16.4% (active).

On to `O=C(Nc1ccc(OC(F)(F)F)cc1)c1ccc2c(c1)no[n+]2[O-]`, for which the activation is 0.82%.

For `C=CCOc1c(Br)cc(/C=N\n2nnnc2N)cc1OC`, the activation is 78.1% (active).

For `COc1cc(NC(=O)c2ccc(-c3csc(C)n3)cc2)c(OC)cc1Cl`, the activation is 20.9% (active).

Regarding `COc1ccc(Nc2nc(-c3ccccc3)cs2)cc1`, the activation is 12.8% (active).

Regarding `O=C(Nc1ccc(-c2csc(Nc3cccc(C(F)(F)F)c3)n2)cc1)c1cccc(C(F)(F)F)c1`, the activation is 5.47%.

With `O=C(Nc1ccc(C(F)(F)F)cc1)c1cccc(-n2cnnn2)c1`, the activation is 16.3% (active).

With `Cc1nc2sc(C(=O)c3ccccc3)c(N)c2c2c1CCCC2`, the activation was 69.6% (active).

For the molecule `Cc1cccc(Nc2nc(-c3ccccc3)cs2)n1`, the activation is 25.5% (active).

Turning to `O=C(Nn1c(-c2ccc(Cl)cc2)nc2ccccc2c1=O)c1cccnc1Cl`, the activation is 14.3% (active).

In the case of `O=C(Cn1cncn1)N/N=C/c1c2ccccc2cc2ccccc12`, the activation is 13.7% (active).

Regarding `Cc1nn2c3cc(N4CCOCC4)ccc3nc2c2ccccc12`, the activation was 63.2% (active).

`O=C(Nc1cc(S(=O)(=O)Nc2ccc(Cl)cc2)ccc1O)c1ccc(F)cc1F`: the activation was 38.8% (active).

For `C/C(CC1CC(C)(C)OC1=O)=N/Nc1nc(-c2ccccc2)cs1` (stereo unspecified), the activation was 189% (active).

Take `Cc1ccc(-c2nc(C#N)c(NCCCn3ccnc3)o2)cc1`: the activation was 34.4% (active).

`CC(C)n1ncc2c(C(=O)Nc3ccc(CC#N)cc3)cc(C3CC3)nc21`: the activation is 48.4% (active).

On to `CCOC(=O)c1nc(-c2ccc3c(c2)OCO3)[nH]c1C`, for which the activation is 34.2% (active).

On to `COc1cc(CNCc2ccc3c(c2)OCO3)c([N+](=O)[O-])cc1OC`, for which the activation is 36.7% (active).

As to `CCN(CC)C(=O)Oc1ccc(Br)cc1C(=O)Nc1ccc(F)c(Cl)c1`, the activation was 176% (active).

For the molecule `Nc1[nH][nH]c(=O)c1N=Nc1ccc2c(c1)OCO2`, the activation was 11.2% (active).

Regarding `COc1ccc(Nc2nnc(C)c3ccccc23)cc1`, the activation was 73.7% (active).

`Cc1nn(-c2ccccc2)c2[nH]c(C(F)(F)F)cc(=O)c12`: the activation is 25.8% (active).

For the molecule `CC(C)C(=O)Nc1c(C(=O)c2ccc(F)cc2)oc2ccccc12`, the activation is 25.4% (active).

In the case of `Cc1noc(C)c1/C=N/Nc1ccc2ccccc2n1`, the activation was 25.9% (active).

For the molecule `Cc1cccc(NC(=O)c2ccc3ccccc3n2)n1`, the activation is 20.3% (active).

As to `Cn1nc(-c2ccc(Cl)cc2)c2cc(C(=O)NCc3ccco3)sc21`, the activation is 26.7% (active).

As for `Cc1nn(Cc2ccc(Cl)cc2)c(Cl)c1/C=N/NC(=O)c1cccnc1`, the activation is 39.9% (active).

For `O=C(CSc1ccccn1)Nc1nc2c(ccc3ccccc32)s1`, the activation was 21.9% (active).

As to `CSc1ccc(C#N)cc1NC(=O)c1ccc(Cl)cc1`, the activation is 18.5% (active).

For `C/C(=N\NC(=O)CNc1cccc2ccccc12)c1ccc(Br)s1`, the activation was 13.8% (active).

For the molecule `NNc1nc2c(Cl)cccc2s1`, the activation is 8.29%.

For `COc1ccc(NC(=O)c2ccco2)cc1NC(=O)c1ccc(C#N)cc1F`, the activation is 14.9% (active).

As to `OCCNc1nc(Nc2ccc(Cl)c(Cl)c2)nc2ccccc12`, the activation is 13.8% (active).

Regarding `COc1ccc(OC)c(-c2csc(-c3cccs3)n2)c1`, the activation is 21.7% (active).

In the case of `C(=N\Nc1ccc2ccccc2n1)/c1ccc2c(c1)OCO2`, the activation was -10.5%.

With `CCc1nc(Nc2ccc3nccnc3c2)c2oc3ccccc3c2n1`, the activation is 45% (active).

For `COc1ccc(C(=O)Nc2ccccc2C(=O)N/N=C/c2ccccc2OC)cc1`, the activation was 28% (active).

With `COc1ccc(C2NC(=O)c3ccccc3N2)cc1` (stereo unspecified), the activation was 6.29%.

In the case of `O=C(Cn1c(NCCO)nc2ccccc21)c1ccc(Cl)cc1Cl`, the activation is 31.4% (active).

Regarding `CCCCC(=O)Nc1ccc(C(=O)Nc2cc(C(F)(F)F)ccc2Cl)cc1`, the activation was 15.4% (active).

For the molecule `CCOc1ccccc1NC(=O)c1cccnc1`, the activation is 24.9% (active).

On to `CCC(C)NCC(=O)Nc1ccc([N+](=O)[O-])cc1C(=O)Nc1ccccc1F` (stereo unspecified), for which the activation was 40.5% (active).

With `CCn1c2ccccc2c2cc(NC(=O)C/C(C)=N/NC(=O)c3ccccc3N)ccc21`, the activation was 45.7% (active).

Turning to `CCn1c(NC(=O)c2nn(C)cc2Br)nc2ccccc21`, the activation was 22.6% (active).

In the case of `Cc1ccc(Cl)cc1NC(=O)C1CCCN(c2cnccn2)C1` (stereo unspecified), the activation was 41.2% (active).

Regarding `COCCNc1nc(-c2ccccc2)nc2c1oc1ccccc12`, the activation was 28.9% (active).

Consider `O=C(NCCCn1ccnc1)c1cc(-c2ccccc2)on1`, for which the activation is 41.3% (active).

Take `CCSc1ccccc1C(=O)Nc1ccc2c(c1)OCO2`: the activation was 143% (active).

Take `CCOC(=O)c1ccc2[nH]c3c(c2c1)CCCC3NC=O` (stereo unspecified): the activation was 5.7%.

In the case of `Cn1c(C(=O)NCCc2ccsc2)cc2c(=O)n(C)c3ccccc3c21`, the activation was 75.7% (active).

As for `COc1cccc(-c2nc3cc(C)ccc3o2)c1`, the activation is 31.3% (active).

For `O=C(Nc1cccc(Cl)c1)C1CCCN(c2cnccn2)C1` (stereo unspecified), the activation is 29.6% (active).

As for `CCOC(=O)N1CCN(C(=O)c2cc3c(-c4ccc(Cl)cc4)nn(C)c3s2)CC1`, the activation was 48.9% (active).

With `S=c1nc2ccccc2c2nc(-c3cccnc3)[nH]n12`, the activation was 24.9% (active).

With `Cc1ccnc(-n2sc3ccccc3c2=O)n1`, the activation is 25.7% (active).

Consider `CN(C)c1nc(Nc2ccc(Cl)c(Cl)c2)nc(N(C)C)n1`, for which the activation was 23.1% (active).

Regarding `COc1cc(/C=N/N=C(\N)c2nonc2N)cc(OC)c1OC`, the activation is 14.7% (active).

Regarding `S=c1[nH]nc(-c2cc(-c3ccsc3)n[nH]2)n1-c1ccccc1`, the activation was 13.7% (active).

For `COc1cc2ccccc2cc1C(=O)Nc1ccc(N2CCOCC2)cc1`, the activation was 30.4% (active).

`Cc1ccc(NC(=O)NNC(=O)c2sccc2-n2cccc2)cc1`: the activation is 27% (active).

Regarding `Cc1cccc(N=Nc2c(O)[nH]c3ccc(F)cc23)c1`, the activation was 16.1% (active).

For `Cn1cc(Cl)c(C(=O)NNC(=S)Nc2cccc(Cl)c2)n1`, the activation was 22.8% (active).

`NC(=O)Nc1ccccc1C(=O)NCCc1ccccc1`: the activation is 18.7% (active).

Consider `COc1ccccc1Nc1ncnc2c1oc1ccccc12`, for which the activation is 21.1% (active).

Take `COc1cccc(-n2c(SCC(=O)NC3CCCCC3)nc3n[nH]c(C)c3c2=N)c1`: the activation was 160% (active).

Take `Cc1c(C(=O)NCC(c2ccco2)N2CCCC2)oc2ccc(Cl)cc12` (stereo unspecified): the activation is 56.2% (active).

For `Cc1cc(N2CCOCC2)nc(-c2ccc(Br)cc2)n1`, the activation is 43.3% (active).

On to `COc1cccc(OC)c1C(=O)Nc1ccc(N2CCCCC2)cc1`, for which the activation is 53.1% (active).

For the molecule `O=C(CCCCn1c(=O)[nH]c2ccccc2c1=O)NCc1ccc2c(c1)OCO2`, the activation is 37.2% (active).

`CC(C)n1cnc2c(Nc3cccc(Cl)c3)nc(N(CCO)CCCO)nc21`: the activation is 255% (active).

`O=C(NC1CC1)C1=C[C@H](c2c[nH]c3ccccc23)C[C@H](OCc2ccc(CO)cc2)O1`: the activation is 22.2% (active).

As to `Cc1csc(NC(=S)Nc2cccc(Cl)c2)n1`, the activation is 21.6% (active).

For `O=C(Nc1cccc(Br)c1)c1ccc2snnc2c1`, the activation is 22.9% (active).

For the molecule `CC(=O)Nc1ccc(-c2nc3ccccc3o2)cc1`, the activation was 10.9% (active).

As to `COc1ccccc1NC(=O)C1=C(C)NC2=C(C(=O)CCC2)C1c1ccc(C)o1` (stereo unspecified), the activation is 111% (active).

Turning to `COc1ccccc1N1CCN(C(=O)c2cc3c(-c4ccc(Cl)cc4)nn(C)c3s2)CC1`, the activation was 39.5% (active).

Consider `CC1Cc2ccccc2N1C(=O)CSc1nnc(C2CC2)n1C` (stereo unspecified), for which the activation was 80.9% (active).

(Values after PubChem BioAssay AID434939 (The Scripps Research Institute Molecular Screening Center, 2010).)
